Wee1 degr inh: human Wee1 degradation inhibition, primary screen; P30291; HeLa Luc-Wee1K328M stability, luciferase luminescence; 100% = proteasome inhibitor MG132 effect; reporter increase, % at 5 µM; hit rate 1.2% among 220,000; AID 1321;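 active = activation above the mean of all tested compounds plus 3 SD, set per screening run, cut at about 8.8% in these data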;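 note: cells exposed to compound for 20 h before luminescence read; 0% = DMSO alone and 100% = MG132 at 30 µM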
Target sequence (P30291 whole entry K328M): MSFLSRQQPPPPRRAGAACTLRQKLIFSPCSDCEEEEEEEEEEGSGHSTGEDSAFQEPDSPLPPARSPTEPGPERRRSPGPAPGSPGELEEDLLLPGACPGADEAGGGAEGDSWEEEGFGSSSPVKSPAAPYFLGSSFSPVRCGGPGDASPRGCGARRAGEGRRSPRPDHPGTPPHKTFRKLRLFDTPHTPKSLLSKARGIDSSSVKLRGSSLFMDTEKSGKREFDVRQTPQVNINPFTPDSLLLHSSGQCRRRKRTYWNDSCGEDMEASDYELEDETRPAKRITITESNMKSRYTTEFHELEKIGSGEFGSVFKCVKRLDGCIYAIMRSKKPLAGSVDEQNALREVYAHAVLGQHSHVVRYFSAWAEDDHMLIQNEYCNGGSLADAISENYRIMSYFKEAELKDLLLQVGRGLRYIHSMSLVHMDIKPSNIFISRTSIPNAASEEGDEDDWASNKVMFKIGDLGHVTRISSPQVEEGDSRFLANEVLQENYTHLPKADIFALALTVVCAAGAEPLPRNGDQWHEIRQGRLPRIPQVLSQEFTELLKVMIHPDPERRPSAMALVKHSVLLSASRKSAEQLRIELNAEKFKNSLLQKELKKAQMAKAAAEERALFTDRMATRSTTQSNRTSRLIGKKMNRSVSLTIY
Arbovirus anti: antivirals against arbovirus infection. arbovirus infection cell-based antiviral screen. inhibition, % at 10 µM. hit rate 0.37% among 200,000. AID 1251; in the data active = inhibition above about 30%
Hsp70 act: Hsp70 transcriptional activation, primary screen | HeLa Hsp70 promoter luciferase reporter, luminescence; scaled: vehicle 0, proteasome-inhibitor control 100% | activation, % at 10 µM | hit rate 0.04% among 200,000 | AID 1203;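 active = activation above the mean across all tested compounds plus 3 SD, cutoff set per campaign, cut at about 5.5% in these data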;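 note: 100% = MG132 at 30 µM as the positive control and 0% = DMSO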
HMGR II inh: E. faecalis class II HMG-CoA reductase inhibition; inhibition, % at 10 µM; hit rate 0.41% among 190,000; AID 1066; purified E. faecalis HMGR, NADPH absorbance 340 nm kinetic;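 active = inhibition above a set limit, the median over all tested compounds plus 3 SD, cut at about 9.5% in these data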;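 note: enzyme runs in reverse so mevalonate oxidation gives rising NADPH absorbance; 0% = complete reaction with DMSO and 100% = background rate lacking mevalonate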
PKD1 kinase inh: inhibitors of human PKD1 kinase | hit rate 0.056% among 200,000 | inhibition, % (concentration not given with the values) | AID 797 | PKD1 kinase fluorescence polarization assay | Q15139; in the data active = inhibition above about 50%
* marks the source's active call; other numbers are inactive results. In the library only some 2% were active in any assay of this set; here they are far more common.

Results for COc1cccc(C(=O)Nc2nc(-c3ccc4c(c3)OCO4)cs2)c1 ?
Wee1 degr inh: 0.2; Arbovirus anti: 42.2*; Hsp70 act: -0.1; HMGR II inh: -7.8; PKD1 kinase inh: -3.8

What do the screens show for `O=C(O)c1ccc2nc(-c3ccco3)c(-c3ccco3)nc2c1`?
Wee1 degr inh: 6.8; Arbovirus anti: 3.4; Hsp70 act: 0.8; HMGR II inh: -6.5; PKD1 kinase inh: -0.6

What do the screens show for `CN1CCN(C(=O)C2=C[C@@H](c3ccc(Br)cc3)C[C@@H](OCc3ccc(CO)cc3)O2)CC1`?
Wee1 degr inh: 9.8*; Arbovirus anti: -7.6; Hsp70 act: -0.2; HMGR II inh: -1.7; PKD1 kinase inh: -0.4

What do the screens show for `O=C1CSCN1c1cc(Cl)ccc1Cl`?
Wee1 degr inh: 0.6; Arbovirus anti: -0.9; Hsp70 act: -0.2; HMGR II inh: -0.8; PKD1 kinase inh: 74.8*

How did COc1ccccc1C(=O)NCCn1cc(SCC(=O)Nc2cc(C)on2)c2ccccc21 do in these assays?
Wee1 degr inh: 0.3; Arbovirus anti: -5.2; Hsp70 act: 0.0; HMGR II inh: 12.6*; PKD1 kinase inh: 16.3

How did CCCCCOC(=O)CSc1nc2c(c(=O)[nH]c(=O)n2C)n1CCc1ccccc1 do in these assays?
Wee1 degr inh: 9.9*; Arbovirus anti: -3.1; Hsp70 act: -0.1; HMGR II inh: 3.8; PKD1 kinase inh: 5.6

How did Cc1ccccc1OCCNC(=O)c1ccc2ccccc2n1 do in these assays?
Wee1 degr inh: 9.6*; Arbovirus anti: 1.5; Hsp70 act: 0.1; HMGR II inh: 2.4; PKD1 kinase inh: -6.3

What do the screens show for `CCN(Cc1ccncc1)Cc1c(O)ccc2cc(Br)ccc12`?
Wee1 degr inh: -3.1; Arbovirus anti: 30.9*; Hsp70 act: -0.3; HMGR II inh: 15.4*; PKD1 kinase inh: -5.5

Results for CCc1cc(C(=O)O)c(NC(=O)c2cc(OC)c(OC)c(OC)c2)s1 ?
Wee1 degr inh: 5.0; Arbovirus anti: 76.2*; Hsp70 act: -0.1; HMGR II inh: -4.8; PKD1 kinase inh: 2.1

Results for O=C(NCCN1C(=O)S/C(=C/c2cccnc2)C1=O)C1CC(=O)N(Cc2ccccc2)C1 (configuration not stated) ?
Wee1 degr inh: 1.0; Arbovirus anti: 30.1*; Hsp70 act: -0.4; HMGR II inh: 0.1; PKD1 kinase inh: -2.4

Results for CCOC(=O)c1sc2nc(-c3ccccc3)ccc2c1N ?
Wee1 degr inh: 10.5*; Arbovirus anti: -0.7; Hsp70 act: 0.1; HMGR II inh: 0.4; PKD1 kinase inh: -0.9

How did CCOC(=O)c1cccc(NC(=O)COC)c1 do in these assays?
Wee1 degr inh: -1.7; Arbovirus anti: 4.1; Hsp70 act: -0.4; HMGR II inh: -2.9; PKD1 kinase inh: 3.1

Results for COC(=O)c1ccccc1NC(=O)CSc1nnc(CNS(=O)(=O)c2ccc(C)cc2)n1C ?
Wee1 degr inh: 0.2; Arbovirus anti: 8.8; Hsp70 act: 0.1; HMGR II inh: 13.7*; PKD1 kinase inh: -9.6

Results for Cc1ccc(C)c(S(=O)(=O)Nc2ccc(O)cc2)c1 ?
Wee1 degr inh: -1.2; Arbovirus anti: -13.7; Hsp70 act: -0.2; HMGR II inh: -5.5; PKD1 kinase inh: -0.3

What do the screens show for `COc1ccc(C(=O)c2ccccc2)cc1`?
Wee1 degr inh: 0.9; Arbovirus anti: 2.8; Hsp70 act: -0.3; HMGR II inh: 3.3; PKD1 kinase inh: 2.1

Results for O=C(OCC(O)COC(=O)c1cccnc1)c1cccnc1 ?
Wee1 degr inh: -3.1

What do the screens show for `COC(=O)CC1C(=O)NCCN1C(=O)c1sc2ccccc2c1Cl` (configuration not stated)?
Wee1 degr inh: -3.9

Results for CC1CCN(c2cc(N)c(Cl)cc2[N+](=O)[O-])CC1 ?
Wee1 degr inh: -1.5; Arbovirus anti: 6.7; Hsp70 act: -0.1; HMGR II inh: 15.8*; PKD1 kinase inh: 28.2

Results for CC(C)(C)c1csc(NC(=O)c2ccc(Cl)s2)n1 ?
Wee1 degr inh: 8.5; Arbovirus anti: -16.9; Hsp70 act: 0.7; HMGR II inh: -1.8; PKD1 kinase inh: -7.9

How did Cc1ccc(-c2noc(CSc3nnc(Cc4ccccc4)n3-c3ccc(Cl)cc3)n2)cc1 do in these assays?
Wee1 degr inh: -3.1; Arbovirus anti: -3.6; Hsp70 act: -0.4; HMGR II inh: 17.7*; PKD1 kinase inh: -4.7

What do the screens show for `Cn1c(=O)c2c(-c3ccccc3)n(Cc3cccnc3)cc2n(C)c1=O`?
Wee1 degr inh: 1.3; Arbovirus anti: 0.2; Hsp70 act: 0.0; HMGR II inh: -4.3; PKD1 kinase inh: -16.8

What do the screens show for `CCN1CCCC1CNCc1cccc(OC)c1OCc1ccc(F)cc1` (configuration not stated)?
Wee1 degr inh: 4.3; Arbovirus anti: -1.4; Hsp70 act: 0.0; HMGR II inh: 0.4; PKD1 kinase inh: -2.3

How did N#C/C(=C/c1ccc([N+](=O)[O-])cc1)C(N)=O do in these assays?
Wee1 degr inh: 10.9*; Arbovirus anti: 15.9; Hsp70 act: 0.0; HMGR II inh: 5.7; PKD1 kinase inh: -1.1

How did C1CCC(C(CC2CCCCN2)C2CCCCC2)CC1 (configuration not stated) do in these assays?
Wee1 degr inh: -0.9; Arbovirus anti: -44.4; Hsp70 act: -0.1; HMGR II inh: 10.3*; PKD1 kinase inh: 2.8

Results for CCCCCn1c(SCCc2ccccc2)nc2c1c(=O)[nH]c(=O)n2C ?
Wee1 degr inh: 0.0; Arbovirus anti: -21.6; Hsp70 act: -0.3; HMGR II inh: -1.4; PKD1 kinase inh: -3.6

How did CC(=O)Oc1cc2cccc(OC(C)=O)c(=O)c2c(OC(C)=O)c1OC(C)=O do in these assays?
Wee1 degr inh: 0.9; Arbovirus anti: -4.6; Hsp70 act: -0.1; HMGR II inh: -0.5; PKD1 kinase inh: 20.5

What do the screens show for `CC(C)(CO)CNC(=O)CC1C(=O)NCCN1CC(c1ccccc1)c1ccccc1` (configuration not stated)?
Wee1 degr inh: -1.8; Arbovirus anti: 31.7*; Hsp70 act: -0.1; HMGR II inh: -2.4; PKD1 kinase inh: -3.0

What do the screens show for `Cc1cccc(NNC(N)=S)c1C`?
Wee1 degr inh: -2.0; Arbovirus anti: -5.7; Hsp70 act: 0.0; HMGR II inh: 10.2*; PKD1 kinase inh: -3.7

How did COc1ccccc1/C=C/C=C1N=C(/C=C/c2ccc(Cl)cc2)OC/1=O do in these assays?
Wee1 degr inh: -0.1; Arbovirus anti: 34.8*; Hsp70 act: -0.3; HMGR II inh: -1.4; PKD1 kinase inh: -3.0

What do the screens show for `Cn1c(N)c(C(=O)/C=C/c2ccccc2)c(=O)[nH]c1=O`?
Wee1 degr inh: -2.0

What do the screens show for `Cc1ccc(-c2c3c(=O)n(C)c(=O)n(C)c3cn2Cc2cccnc2)cc1`?
Wee1 degr inh: 23.8*; Arbovirus anti: 4.0; Hsp70 act: -0.3; HMGR II inh: -2.7; PKD1 kinase inh: 2.5

How did COc1ccc(OCC(=O)N2N=C(C)CC2(O)C(F)(F)F)cc1 (configuration not stated) do in these assays?
Wee1 degr inh: 0.3; Arbovirus anti: 6.6; Hsp70 act: 0.2; HMGR II inh: 1.0; PKD1 kinase inh: 1.7

What do the screens show for `Cc1ccc(S(=O)(=O)N2CCCCC2)cc1C(=O)Nc1ccc2cn[nH]c2c1`?
Wee1 degr inh: 1.6; Arbovirus anti: 3.1; Hsp70 act: -0.5; HMGR II inh: 1.4; PKD1 kinase inh: -1.3

Results for CC1CCCC(NC(=O)C2CCN(S(=O)(=O)N3CCCCCC3)CC2)C1C (configuration not stated) ?
Wee1 degr inh: -0.6; Arbovirus anti: -7.8; Hsp70 act: -0.3; HMGR II inh: 1.5; PKD1 kinase inh: -2.5

Screens (PubChem)
